# Measured potencies and affinities stand elsewhere. Records with an inconclusive call do not appear. Unmarked numbers belong to inactive results. Active and inactive are the calls of the source. How the calls were made is not given here.
# Test: OVCAR-3 cell viability loss – plate reader, dry powder samples, PAX8 inhibitor project, dose response (AID 743044)
# Conditions: NIH:OVCAR-3 ovarian cancer cell viability; max activity: at 35 µM, active compounds read low unless noted; series mostly up to 50 µM
row,Compound,max activity
1,C[C@H](CO)N1C[C@H](C)[C@@H](CN(C)Cc2ccc(C(F)(F)F)cc2)Oc2ccc(NS(=O)(=O)c3ccc(F)cc3)cc2CC1=O,"24.7% [at 16 µM, active compounds read low]"
2,C[C@@H]1CCCCO[C@@H](CN(C)C(=O)C2CCCCC2)[C@H](C)CN([C@H](C)CO)C(=O)c2cc(NS(=O)(=O)c3ccc(Cl)cc3)ccc2O1,"-13.3% [at 0.5 µM, active compounds read low]"
3,COc1cccc(-c2ccc3c(c2)[C@@H]2[C@@H](CCN2C(=O)NC2CCCCC2)[C@H](CO)N3C)c1,"-16.7% [at 2.1 µM, active compounds read low]"
4,C[C@@H]1CCCCO[C@@H](CN(C)Cc2ccccc2)[C@@H](C)CN([C@H](C)CO)C(=O)c2cc(NC(=O)Nc3ccc(C(F)(F)F)cc3)ccc2O1,-13.2%
5,C[C@@H]1CN([C@H](C)CO)C(=O)Cc2cc(NC(=O)Nc3ccc(F)cc3)ccc2O[C@H]1CN(C)C(=O)Nc1ccc(C(F)(F)F)cc1,-34.3%
6,C[C@H](CO)N1C[C@H](C)[C@@H](CN(C)Cc2ccc(Oc3ccccc3)cc2)OCc2ccccc2-c2c(n(C)c3ccccc23)C1=O,1.33%
7,C[C@@H]1CCCCO[C@@H](CN(C)CC2CCCCC2)[C@@H](C)CN([C@@H](C)CO)C(=O)c2cc(NC(=O)Nc3ccc(C(F)(F)F)cc3)ccc2O1,"17.1% [at 0.5 µM, active compounds read low]"
8,C[C@H]1CCCCO[C@H](CN(C)S(=O)(=O)c2ccc(Cl)cc2)[C@@H](C)CN([C@@H](C)CO)C(=O)c2cc(NS(=O)(=O)c3ccc(Cl)cc3)ccc2O1,-21.5%

# Test: toxicity toward immortalized ovarian surface epithelium – cell-based, plate reader, dry powder samples, cytotoxicity control for PAX8 inhibitor project, dose response (AID 743045);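 further: 0% = neutral control median and -100% = positive control median; more negative values mean more cell killing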
# Conditions: IOSE-T80 ovarian epithelial cells; series mostly up to 35 µM
row,Compound,outcome
1,C[C@@H]1CCCCO[C@H](CN(C)Cc2ccc(C(F)(F)F)cc2)[C@H](C)CN([C@H](C)CO)C(=O)c2cc(NS(=O)(=O)c3ccc(F)cc3)ccc2O1,inactive
2,C[C@@H]1CN([C@H](C)CO)C(=O)c2cc(NC(=O)c3ccncc3)ccc2O[C@@H](C)CCCCO[C@H]1CN(C)Cc1ccc(C(F)(F)F)cc1,inactive
3,O=C(C[C@H]1CC[C@H]2[C@@H](COC[C@@H](O)CN2S(=O)(=O)c2ccccc2Cl)O1)N1CCC(Cc2ccccc2)CC1,inactive
4,C[C@@H]1CN([C@@H](C)CO)C(=O)c2ccccc2-c2ccccc2CO[C@H]1CN(C)Cc1ccccc1C(F)(F)F,inactive
5,C[C@@H]1CN([C@@H](C)CO)S(=O)(=O)c2ccc(C#Cc3ccccc3F)cc2O[C@H]1CN(C)CC1CCOCC1,inactive
6,C[C@@H]1CN([C@@H](C)CO)C(=O)Cc2cc(NC(=O)Nc3ccc(C(F)(F)F)cc3)ccc2O[C@H]1CN(C)S(=O)(=O)c1ccc(F)cc1,inactive
7,C[C@@H]1CCCCO[C@H](CN(C)C(=O)Nc2ccc(F)cc2)[C@@H](C)CN([C@@H](C)CO)C(=O)c2cc(NC(=O)Nc3ccc(C(F)(F)F)cc3)ccc2O1,inactive
8,C[C@@H]1CCCCO[C@@H](CN(C)Cc2ccc(C(F)(F)F)cc2)[C@H](C)CN([C@H](C)CO)C(=O)c2cc(NS(=O)(=O)c3ccc(Cl)cc3)ccc2O1,inactive
9,C[C@@H]1CCCCO[C@@H](CN(C)C(=O)C2CCCCC2)[C@H](C)CN([C@H](C)CO)C(=O)c2cc(NC(=O)Nc3ccc(F)cc3)ccc2O1,inactive
10,C[C@H](CO)N1C[C@H](C)[C@H](CN(C)Cc2ccc(Cl)c(Cl)c2)Oc2c(NS(=O)(=O)c3ccc(Cl)cc3)cccc2C1=O,inactive
11,C[C@@H]1CCCCO[C@@H](CN(C)Cc2ccc(Cl)c(Cl)c2)[C@H](C)CN([C@@H](C)CO)C(=O)c2cc(NC(=O)Cc3ccccc3)ccc2O1,inactive
12,C[C@H](CO)N1C[C@H](C)[C@H](CN(C)Cc2ccc3c(c2)OCO3)Oc2ccc(NC(=O)Nc3cccc4ccccc34)cc2C1=O,inactive
13,COc1ccccc1-c1ccc2c(c1)[C@H]1[C@H](CCN1S(=O)(=O)c1ccccc1F)[C@H](CO)N2,inactive
14,C[C@@H]1CN([C@H](C)CO)C(=O)c2cc(NC(=O)c3ccccc3)ccc2O[C@@H](C)CCCCO[C@H]1CN(C)Cc1ccc(C(F)(F)F)cc1,inactive
15,C[C@H]1CCCCO[C@@H](CN(C)C(=O)c2ccccc2)[C@@H](C)CN([C@@H](C)CO)C(=O)c2cc(NC(=O)Nc3ccc(C(F)(F)F)cc3)ccc2O1,inactive
16,Cc1ccc(S(=O)(=O)N(C)C[C@H]2Oc3c(NC(=O)Nc4ccc(F)cc4)cccc3C(=O)N([C@@H](C)CO)C[C@H]2C)cc1,inactive
17,O=S(=O)(c1ccc(F)cc1)N1C[C@H]2[C@@H](c3ccccc31)[C@H](CO)N2Cc1ccccc1Cl,inactive
18,Cc1ccc(S(=O)(=O)N(C)C[C@H]2OCCCC[C@@H](C)Oc3ccc(NS(=O)(=O)c4ccc(F)cc4)cc3C(=O)N([C@@H](C)CO)C[C@H]2C)cc1,inactive
19,C[C@H](CO)N1C[C@H](C)[C@@H](CN(C)CC2CCCCC2)Oc2ccc(NC(=O)Nc3ccc4c(c3)OCO4)cc2CC1=O,inactive
20,O=C(C[C@@H]1C[C@H]2c3cc(NC(=O)C4CCOCC4)ccc3O[C@H]2[C@H](CO)O1)NCc1ccc(Oc2ccccc2)cc1,inactive

row,Compound,outcome
1,C[C@H]1CCCCO[C@@H](CN(C)Cc2ccc(C(F)(F)F)cc2)[C@@H](C)CN([C@@H](C)CO)C(=O)c2cc(NS(=O)(=O)c3cccs3)ccc2O1,inactive
2,C[C@H](CO)N1C[C@H](C)[C@@H](CN(C)Cc2ccc(Cl)c(Cl)c2)OCCCC[C@H](C)Oc2ccc(NC(=O)Nc3ccc(C(F)(F)F)cc3)cc2C1=O,inactive
3,C[C@@H]1CCCCO[C@H](CN(C)C(=O)C2CCCCC2)[C@@H](C)CN([C@@H](C)CO)C(=O)c2cc(NC(=O)Nc3ccccc3)ccc2O1,inactive
4,C[C@@H]1CN([C@H](C)CO)C(=O)Cc2cc(NC(=O)Nc3ccc(F)cc3)ccc2O[C@@H]1CN(C)Cc1ccc(Cl)c(Cl)c1,inactive
5,C[C@H]1CN([C@@H](C)CO)C(=O)CCCn2nncc2CO[C@@H]1CN(C)C(=O)Nc1ccc(-c2cccs2)cc1,inactive
6,C[C@@H]1CCCCO[C@H](CN(C)CC2CCCCC2)[C@H](C)CN([C@H](C)CO)C(=O)c2cc(NS(=O)(=O)c3ccc(Cl)cc3)ccc2O1,inactive
7,Cc1cccc(S(=O)(=O)N2CC[C@@H]3[C@H](CO)Nc4ccc(C5=CCCCC5)cc4[C@@H]32)c1,inactive
8,C[C@H]1CN([C@@H](C)CO)C(=O)c2c(c3ccccc3n2C)-c2ccccc2CO[C@@H]1CN(C)Cc1ccc(-c2ccccc2)cc1,inactive
9,C[C@@H]1CN([C@@H](C)CO)C(=O)c2c(c3ccccc3n2C)-c2ccccc2CO[C@H]1CN(C)C(=O)Nc1ccc2c(c1)OCO2,inactive
10,CN1c2ccc(C#Cc3cccnc3)cc2[C@@H]2[C@@H](CCN2C(=O)Cc2cccnc2)[C@@H]1CO,inactive
11,C[C@@H]1CN([C@@H](C)CO)C(=O)c2cc(NS(=O)(=O)c3ccc(F)cc3)ccc2O[C@@H](C)CCCCO[C@H]1CN(C)Cc1ccc(C(F)(F)F)cc1,inactive
12,C[C@@H]1CN([C@@H](C)CO)C(=O)c2cc(NC(=O)Nc3ccc(C(F)(F)F)cc3)ccc2O[C@@H](C)CCCCO[C@H]1CN(C)Cc1ccc(Cl)c(Cl)c1,inactive
13,C[C@H](CO)N1C[C@H](C)[C@@H](CN(C)Cc2ccc(C(F)(F)F)cc2)Oc2ccc(NS(=O)(=O)c3ccc(F)cc3)cc2CC1=O,inactive
14,C[C@@H]1CCCCO[C@@H](CN(C)C(=O)C2CCCCC2)[C@H](C)CN([C@H](C)CO)C(=O)c2cc(NS(=O)(=O)c3ccc(Cl)cc3)ccc2O1,inactive
15,COc1cccc(-c2ccc3c(c2)[C@@H]2[C@@H](CCN2C(=O)NC2CCCCC2)[C@H](CO)N3C)c1,inactive
16,C[C@@H]1CCCCO[C@@H](CN(C)Cc2ccccc2)[C@@H](C)CN([C@H](C)CO)C(=O)c2cc(NC(=O)Nc3ccc(C(F)(F)F)cc3)ccc2O1,inactive
17,C[C@@H]1CN([C@H](C)CO)C(=O)Cc2cc(NC(=O)Nc3ccc(F)cc3)ccc2O[C@H]1CN(C)C(=O)Nc1ccc(C(F)(F)F)cc1,inactive
18,C[C@H](CO)N1C[C@H](C)[C@@H](CN(C)Cc2ccc(Oc3ccccc3)cc2)OCc2ccccc2-c2c(n(C)c3ccccc23)C1=O,inactive
19,C[C@@H]1CCCCO[C@@H](CN(C)CC2CCCCC2)[C@@H](C)CN([C@@H](C)CO)C(=O)c2cc(NC(=O)Nc3ccc(C(F)(F)F)cc3)ccc2O1,inactive
20,C[C@H]1CCCCO[C@H](CN(C)S(=O)(=O)c2ccc(Cl)cc2)[C@@H](C)CN([C@@H](C)CO)C(=O)c2cc(NS(=O)(=O)c3ccc(Cl)cc3)ccc2O1,inactive
